Source: PubChem BioAssay (several laboratories)
Compounds with a hit are over-represented: about 0.5% of the library has one in this group of screens.
AddAB inh = growth inhibition of E. coli expressing H. pylori AddAB, primary screen, AddAB inhibitor project, absorbance; inhibition, % at 11.9 µM; 330,000 tested, 0.29% active; in the data active means inhibition above about 12%;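 further: 0% = vehicle wells of infected cells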
E coli growth-1 = E. coli V3065 growth inhibition, primary screen, counter-screen for AddAB inhibitor project, absorbance, OD600. 18 h. inhibition, % at 11.9 µM. 330,000 tested, 0.27% active. AID 449728, 2010;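 active means inhibition above the campaign's mean inhibition across all tested compounds plus 3 SD, cut at about 9.9% in these data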;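 further: uninfected addAB+ strain grown without phage in ampicillin broth; 0% = DMSO wells and 100% = ciprofloxacin 0.95 µg/ml wells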
E coli growth-2 = E. coli growth inhibition, primary screen, OD600 | Escherichia coli growth, 23 h; active compounds read low | OD600 absorbance (test concentration not listed) | 330,000 tested, 0.21% active | AID 1053175, 2014;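 active means OD600 absorbance below the run mean of sample wells minus 3.6 SD, in any replicate, cut at about 0.56 in these data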
phage Ecoli inh = growth loss of phage-infected E. coli, primary screen, RecBCD inhibitor project, absorbance, with phage, HTS; inhibition, % at 11.9 µM; 360,000 tested, 0.26% active; AID 651602, 2012; in the data active means inhibition above about 11%
Tat export inh = E. coli Tat export inhibitors, primary screen, MC4100, TorA-mCherry reporter, fluorescence, single point; AID 488895, 2010; inhibition, % at 10 µM; 340,000 tested, 0.036% active;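 active means mean replicate inhibition at least 50% and at least half of replicates individually reaching 50%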;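 further: exported cargo escapes ClpAP degradation while cytoplasmic cargo is degraded and loses fluorescence; 0% = median of neutral control wells and 100% = median of NaSCN control wells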
An asterisk follows results filed as active; nt = no result given; ! = a repeat was not active.

SMILES | AddAB inh | E coli growth-1 | E coli growth-2 | phage Ecoli inh | Tat export inh
C=CCn1c(=O)c(C(=O)NCc2ccccc2)c(O)c2ccccc21 | 11 | 11* | 0.68 | 10 | 1
Cc1nnc(SCC2=C(C(=O)O)N3C(=O)C(NC(=O)Cn4nc(C(F)F)c(Cl)c4C)C3SC2)s1 (stereo not drawn) | -1 | 2 | 0.62 | 4 | 17
CCN(Cc1ccccc1)c1ccc(/C=N/N2CCOCC2)cc1 | -1 | 2 | nt | 3 | -6
O=C(Nc1ccc(F)cc1)C(Cl)=Cc1ccccc1 | nt | nt | 0.67 | nt | nt
CCn1cc(C(=O)O)c(=O)c2cnc(N3CCN(C(=S)NC(=O)c4ccc(OC)cc4)CC3)nc21 | 7 | 6 | 0.43* | 1 | 1
CCn1c(CCn2c3ccccc3c3ccccc32)n[nH]c1=S | 3 | 4 | 0.68 | 5 | 50*
CN(C)c1ccc(/C=C/c2cccc[n+]2[O-])cc1 | 1 | 1 | nt | 2 | -8
O=C1CCC(c2ccccc2)=NN1 | 2 | -2 | 0.7 | 0 | -5
CC(C)(C)Nc1ncnc2sc(-c3ccccc3)cc12 | 3 | 1 | 0.64 | 6 | -4
Oc1ccc(CN2CCc3ccccc3C2)c2cccnc12 | 5 | 5 | 0.47* | 8 | 4
CC(=O)NC(CC(=O)N(C)Cc1c(F)cccc1Cl)c1ccccc1 (stereo not drawn) | 2 | 3 | 0.69 | 1 | 5
CCOc1ccc(C2Nc3cccc4cccc(c34)N2)cc1OC | 2 | 2 | 0.56* | 3 | -2
O=C(CN(Cc1ccccc1Cl)C(=O)CNS(=O)(=O)c1ccc(F)cc1)NCC1CCCO1 (stereo not drawn) | -1 | 1 | 0.66 | 1 | 53*
COC(=O)C1=C(C(=O)OC)C2N(Cc3ccccc3)c3ccccc3[C@@]23CC(C(=O)OC)N(C(=O)CC(C)C)C3=N1 (stereo partly drawn) | nt | nt | 0.67 | nt | nt
NC(=NOC(=O)c1ccccc1Cl)c1ncc([N+](=O)[O-])s1 | nt | nt | 0.6 | nt | nt
COc1ccc(C2=CC(=O)CC(c3ccc(OC)c(OC)c3)C2)cc1 (stereo not drawn) | nt | nt | 0.68 | nt | nt
O=C(CC(=O)NN=Cc1ccccc1O)NCc1cccnc1 | nt | nt | 0.63 | nt | nt
Cc1nccn1CCc1n[nH]c(=S)n1Cc1ccccc1 | 2 | 1 | 0.63 | 2 | 4
CSC(=S)N/N=C/c1ccc(Br)cc1 | 5 | 5 | nt | 8 | -5
CCOc1ccc(NC(=O)c2cc3ccccc3cc2O)cc1 | 2 | 0 | 0.68 | 5 | -4
CC1CN(C(C)CO)C(=O)c2cccc(NC(=O)Nc3ccccc3)c2OC1CN(C)S(C)(=O)=O (stereo not drawn) | nt | nt | 0.68 | nt | nt
CC(C)Cc1ccc(CN2CCCC(NC(=O)c3ccnn3C)C2)cc1 (stereo not drawn) | 0 | -1 | 0.66 | 1 | 9
CCCCN1C(=N)N([C@@H](CN2CCC[C@H]2CN2C(N)=NC[C@@H]2Cc2ccccc2)C(C)C)C[C@H]1Cc1ccccc1 | 1 | 1 | nt | 2 | 5
CCn1cc(C(=O)N[C@@H](C)C(=O)NCCCO)c(=O)c2cc3c(cc21)OCO3 | nt | nt | 0.58 | 2 | 4
Cc1cccc(NC(=S)N/N=C/c2ccc([N+](=O)[O-])s2)c1 | 15* | 19* | nt | 11 | -10
SMILES | AddAB inh | E coli growth-1 | E coli growth-2 | phage Ecoli inh | Tat export inh
NC(N)=N/N=C/c1c(Cl)cccc1Cl | 6 | 12*! | nt | 7 | 3
COc1ccccc1/C=C/C=NNC(=O)CCC1C(=O)NN=C1C (stereo not drawn) | nt | nt | 0.69 | nt | nt
COc1cc(NS(=O)(=O)c2ccc(N)cc2)ncn1 | 21* | 16* | nt | nt | nt
CCCOc1ccc(C=NNc2ccccc2[N+](=O)[O-])c(O)c1 | nt | nt | 0.7 | nt | nt
O=C(O)c1ccccc1SSc1ccccc1C(=O)O | 10 | 13* | 0.68 | 2 | 7
Cc1cc2oc(=O)cc(CN(C)Cc3cccc(F)c3)c2cc1Cl | -1 | 2 | 0.67 | 0 | 15
O=C1c2ccccc2NC(c2ccc(-c3cccs3)o2)N1O (stereo not drawn) | 5 | 6 | 0.69 | 9 | -10
CC[n+]1c(/C=C/c2c[nH]c3ccccc23)ccc2cc(C)ccc21 | nt | nt | 0.46* | -1 | -2
C=C1C(=O)[C@@]23C(O)CC4C(C)(C)CCC(O)[C@]4(C)C2CC(O)C1C3O (stereo partly drawn) | nt | nt | 0.66 | nt | nt
NC(=O)NN=Cc1ccc([N+](=O)[O-])o1 | nt | nt | 0.064* | nt | nt
CCC[C@@H](CN1CCC[C@H]1CN1C(N)=NC[C@H]1CC(C)C)N1C[C@@H](Cc2ccccc2)N(CCc2ccc(Cl)c(Cl)c2)C1=N | 5 | 8 | 0.059* | 1 | 0
COC(=O)C=Cc1cc(F)ccc1S(=O)(=O)NC(C)(C)C | nt | nt | 0.69 | nt | nt
COc1ccc(C(=O)NNC(=S)NC(=O)c2ccco2)cc1 | 2 | -1 | 0.44* | -2 | 3
C=C1c2cccc(O)c2C(=O)C2C(=O)[C@]3(O)C(=O)C(C(N)=O)C(=O)C(N(C)C)C3C(O)C12 (stereo partly drawn) | nt | nt | 0.067* | nt | nt
NC(CO)C(=O)NNCc1ccc(O)c(O)c1O (stereo not drawn) | 10 | 13* | nt | 7 | 2
NC(=O)C1=CC(c2ccc(C(F)(F)F)cc2)CC(OCCCCO)O1 (stereo not drawn) | nt | nt | 0.68 | nt | nt
O=C(/C=C/c1ccccc1)NC(=S)NNC(=O)c1cnccn1 | 11 | 11* | nt | 9 | 2
CCC[C@@H](CN1CCC[C@H]1CN1C(N)=NC[C@@H]1Cc1ccccc1)N1C[C@@H]([C@H](C)CC)N(CCc2ccc(Cl)c(Cl)c2)C1=N | 7 | 3 | nt | nt | 0
O=C(CNS(=O)(=O)c1ccc(Br)s1)NCc1ccccc1 | 2 | 0 | 0.54* | 0 | -5
CCOC(=O)c1c(-c2ccc(-c3ccccc3)cc2)csc1NC(=O)CNCCN(C)C | -6 | -3 | 0.41* | -3 | 13
CC(=O)OCC1=C(C(=O)O)N2C(=O)[C@@H](NC(=O)Cc3cccs3)[C@H]2SC1 | 3 | -2 | 0.046* | 2 | 0
N#Cc1ccc(-c2nc3ccc(Br)cc3c(=O)n2O)cc1 | -1 | -2 | 0.65 | -2 | -2
N#Cc1cccc(NC(=O)Nc2cccs2)c1 | 6 | 5 | 0.54* | 5 | 2
Nc1ncn(C2CC(O)C(CO)O2)c(=O)n1 (stereo not drawn) | nt | nt | 0.65 | nt | nt
COc1cc2cc(C(=O)NN=Cc3ccccc3Cl)[nH]c2cc1OC | nt | nt | 0.64 | nt | nt
Nc1nc(Nc2ccc(Cl)cc2)nc2ccccc12 | 1 | 2 | 0.35* | 3 | -8
COc1ccc2cc(C(c3nnnn3C3CCCC3)N3CCCCCC3)c3nnnn3c2c1 (stereo not drawn) | 9 | 12* | 0.78 | 2 | -4
O=[N+]([O-])/C=C/c1cc2ccccc2[nH]1 | -1 | -1 | 0.5* | 3 | 1
